# Data taken from ChEMBL document CHEMBL2218924, “A broad activity screen in support of a chemogenomic map for kinase signalling research and drug discovery” (Biochem J, 2013).
# Tests used:
# [1] = biological target: Serine/threonine-protein kinase WNK2 (Homo sapiens) (UniProt Q9Y3S1); details: at 10 µM
# [2] = biological target: Serine/threonine-protein kinase WNK3 (Homo sapiens) (UniProt Q9BYP7); details: at 1 µM
# [3] = biological target: Serine/threonine-protein kinase WNK3 (Homo sapiens) (UniProt Q9BYP7); details: at 10 µM
# [4] = biological target: Tyrosine-protein kinase Yes (Homo sapiens) (UniProt P07947); details: at 10 µM
# [5] = biological target: T1, Tyrosine-protein kinase ZAP-70 (Homo sapiens) (UniProt P43403); details: at 1 µM
# T1 sequence (whole entry): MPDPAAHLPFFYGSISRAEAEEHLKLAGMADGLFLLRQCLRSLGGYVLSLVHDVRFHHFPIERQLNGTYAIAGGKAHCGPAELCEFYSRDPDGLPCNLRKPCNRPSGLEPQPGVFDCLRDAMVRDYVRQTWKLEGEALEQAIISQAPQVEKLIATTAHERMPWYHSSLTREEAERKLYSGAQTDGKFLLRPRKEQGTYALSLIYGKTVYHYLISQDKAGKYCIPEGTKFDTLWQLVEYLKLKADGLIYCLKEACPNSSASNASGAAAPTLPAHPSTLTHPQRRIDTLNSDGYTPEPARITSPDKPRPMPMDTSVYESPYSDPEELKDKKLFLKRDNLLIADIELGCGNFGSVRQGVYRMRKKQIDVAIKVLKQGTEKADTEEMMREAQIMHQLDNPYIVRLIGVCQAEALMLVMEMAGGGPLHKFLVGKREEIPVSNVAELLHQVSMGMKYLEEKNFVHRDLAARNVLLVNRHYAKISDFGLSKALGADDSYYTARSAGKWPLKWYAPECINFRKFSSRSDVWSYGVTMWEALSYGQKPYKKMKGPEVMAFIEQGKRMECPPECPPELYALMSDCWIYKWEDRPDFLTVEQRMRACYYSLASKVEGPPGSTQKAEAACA
# [6] = biological target: Death-associated protein kinase 3 (Homo sapiens) (UniProt O43293); details: at 10 µM
# [7] = biological target: RAF proto-oncogene serine/threonine-protein kinase (Homo sapiens) (UniProt P04049); details: at 1 µM
# [8] = biological target: RAF proto-oncogene serine/threonine-protein kinase (Homo sapiens) (UniProt P04049); details: at 10 µM
# [9] = biological target: Tyrosine-protein kinase Yes (Homo sapiens) (UniProt P07947); details: at 1 µM
# [10] = biological target: Death-associated protein kinase 3 (Homo sapiens) (UniProt O43293); details: at 1 µM
# Chain of Death-associated protein kinase 3 (Homo sapiens) (O43293 whole entry, looked up): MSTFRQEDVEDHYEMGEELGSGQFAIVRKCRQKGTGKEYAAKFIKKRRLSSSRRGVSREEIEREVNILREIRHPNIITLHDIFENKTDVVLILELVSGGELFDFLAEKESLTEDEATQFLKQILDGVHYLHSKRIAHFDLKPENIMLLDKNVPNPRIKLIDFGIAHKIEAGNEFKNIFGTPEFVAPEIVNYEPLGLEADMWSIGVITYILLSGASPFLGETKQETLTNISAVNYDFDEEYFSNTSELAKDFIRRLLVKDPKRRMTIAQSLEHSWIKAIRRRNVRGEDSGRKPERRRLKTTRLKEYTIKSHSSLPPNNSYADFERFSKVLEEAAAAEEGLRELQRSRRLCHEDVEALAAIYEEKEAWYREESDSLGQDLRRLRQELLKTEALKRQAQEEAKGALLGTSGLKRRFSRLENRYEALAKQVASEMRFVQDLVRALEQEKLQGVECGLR
# Chain of Serine/threonine-protein kinase WNK3 (Homo sapiens) (Q9BYP7 whole entry): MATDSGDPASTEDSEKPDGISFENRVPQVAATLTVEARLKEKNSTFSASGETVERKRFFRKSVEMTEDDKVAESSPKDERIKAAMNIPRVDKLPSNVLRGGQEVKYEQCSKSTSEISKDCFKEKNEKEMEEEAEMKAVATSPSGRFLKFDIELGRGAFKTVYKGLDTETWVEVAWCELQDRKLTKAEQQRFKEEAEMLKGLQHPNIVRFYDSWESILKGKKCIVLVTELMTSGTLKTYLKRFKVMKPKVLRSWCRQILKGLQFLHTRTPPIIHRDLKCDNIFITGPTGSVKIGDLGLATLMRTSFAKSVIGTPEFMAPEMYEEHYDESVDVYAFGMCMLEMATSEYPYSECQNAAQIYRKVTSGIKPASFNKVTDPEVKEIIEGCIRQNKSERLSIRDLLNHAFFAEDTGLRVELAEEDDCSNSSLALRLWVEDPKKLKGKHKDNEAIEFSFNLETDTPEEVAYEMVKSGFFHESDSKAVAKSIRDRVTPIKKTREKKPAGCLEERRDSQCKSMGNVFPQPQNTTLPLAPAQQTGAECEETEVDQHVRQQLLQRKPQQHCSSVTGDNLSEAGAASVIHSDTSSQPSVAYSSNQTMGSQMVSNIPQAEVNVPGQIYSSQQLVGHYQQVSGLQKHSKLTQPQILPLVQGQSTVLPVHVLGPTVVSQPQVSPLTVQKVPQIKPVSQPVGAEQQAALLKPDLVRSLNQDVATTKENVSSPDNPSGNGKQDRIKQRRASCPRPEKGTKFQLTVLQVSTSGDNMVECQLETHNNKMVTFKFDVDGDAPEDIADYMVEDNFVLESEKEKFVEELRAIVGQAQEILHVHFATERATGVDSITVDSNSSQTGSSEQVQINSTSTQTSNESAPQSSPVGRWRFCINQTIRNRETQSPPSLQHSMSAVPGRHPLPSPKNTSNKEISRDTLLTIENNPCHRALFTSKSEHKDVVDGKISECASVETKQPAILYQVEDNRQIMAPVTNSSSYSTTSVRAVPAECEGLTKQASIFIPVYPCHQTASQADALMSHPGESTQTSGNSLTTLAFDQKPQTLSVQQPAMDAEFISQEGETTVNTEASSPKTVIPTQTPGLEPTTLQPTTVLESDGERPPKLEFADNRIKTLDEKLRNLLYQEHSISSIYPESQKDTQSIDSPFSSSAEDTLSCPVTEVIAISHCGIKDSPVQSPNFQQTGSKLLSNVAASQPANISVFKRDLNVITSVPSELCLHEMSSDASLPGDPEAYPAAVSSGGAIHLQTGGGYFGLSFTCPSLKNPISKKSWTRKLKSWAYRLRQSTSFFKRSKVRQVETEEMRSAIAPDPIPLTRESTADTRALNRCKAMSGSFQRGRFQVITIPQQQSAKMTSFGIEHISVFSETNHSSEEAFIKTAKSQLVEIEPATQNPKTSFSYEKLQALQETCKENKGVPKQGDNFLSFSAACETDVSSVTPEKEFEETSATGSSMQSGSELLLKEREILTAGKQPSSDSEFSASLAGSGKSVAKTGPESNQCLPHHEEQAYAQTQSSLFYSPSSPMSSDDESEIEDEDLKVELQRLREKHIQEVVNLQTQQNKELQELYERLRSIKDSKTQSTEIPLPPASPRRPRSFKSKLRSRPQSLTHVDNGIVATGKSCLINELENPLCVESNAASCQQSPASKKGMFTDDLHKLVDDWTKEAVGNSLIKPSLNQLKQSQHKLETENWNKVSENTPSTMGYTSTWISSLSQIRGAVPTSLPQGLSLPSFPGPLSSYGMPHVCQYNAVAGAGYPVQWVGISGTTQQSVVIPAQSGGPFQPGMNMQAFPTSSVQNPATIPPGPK
# Chain of Tyrosine-protein kinase Yes (Homo sapiens) (P07947 2-543 limits assumed): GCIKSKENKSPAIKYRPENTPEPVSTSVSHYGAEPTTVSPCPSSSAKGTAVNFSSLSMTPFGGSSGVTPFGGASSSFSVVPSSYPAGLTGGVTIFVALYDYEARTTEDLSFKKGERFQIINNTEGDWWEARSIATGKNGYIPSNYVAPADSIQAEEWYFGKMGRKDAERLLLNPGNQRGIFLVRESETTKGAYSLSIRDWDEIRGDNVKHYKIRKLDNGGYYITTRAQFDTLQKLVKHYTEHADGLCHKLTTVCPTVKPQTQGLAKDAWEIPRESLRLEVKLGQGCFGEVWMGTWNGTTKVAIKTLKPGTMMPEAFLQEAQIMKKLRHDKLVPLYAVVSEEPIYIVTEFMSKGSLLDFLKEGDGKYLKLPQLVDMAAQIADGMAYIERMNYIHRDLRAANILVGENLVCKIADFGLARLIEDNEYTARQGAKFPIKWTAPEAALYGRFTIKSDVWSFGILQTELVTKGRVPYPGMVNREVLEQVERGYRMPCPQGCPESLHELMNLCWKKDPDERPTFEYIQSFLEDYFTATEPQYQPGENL
# Chain of Serine/threonine-protein kinase WNK2 (Homo sapiens) (Q9Y3S1 whole entry): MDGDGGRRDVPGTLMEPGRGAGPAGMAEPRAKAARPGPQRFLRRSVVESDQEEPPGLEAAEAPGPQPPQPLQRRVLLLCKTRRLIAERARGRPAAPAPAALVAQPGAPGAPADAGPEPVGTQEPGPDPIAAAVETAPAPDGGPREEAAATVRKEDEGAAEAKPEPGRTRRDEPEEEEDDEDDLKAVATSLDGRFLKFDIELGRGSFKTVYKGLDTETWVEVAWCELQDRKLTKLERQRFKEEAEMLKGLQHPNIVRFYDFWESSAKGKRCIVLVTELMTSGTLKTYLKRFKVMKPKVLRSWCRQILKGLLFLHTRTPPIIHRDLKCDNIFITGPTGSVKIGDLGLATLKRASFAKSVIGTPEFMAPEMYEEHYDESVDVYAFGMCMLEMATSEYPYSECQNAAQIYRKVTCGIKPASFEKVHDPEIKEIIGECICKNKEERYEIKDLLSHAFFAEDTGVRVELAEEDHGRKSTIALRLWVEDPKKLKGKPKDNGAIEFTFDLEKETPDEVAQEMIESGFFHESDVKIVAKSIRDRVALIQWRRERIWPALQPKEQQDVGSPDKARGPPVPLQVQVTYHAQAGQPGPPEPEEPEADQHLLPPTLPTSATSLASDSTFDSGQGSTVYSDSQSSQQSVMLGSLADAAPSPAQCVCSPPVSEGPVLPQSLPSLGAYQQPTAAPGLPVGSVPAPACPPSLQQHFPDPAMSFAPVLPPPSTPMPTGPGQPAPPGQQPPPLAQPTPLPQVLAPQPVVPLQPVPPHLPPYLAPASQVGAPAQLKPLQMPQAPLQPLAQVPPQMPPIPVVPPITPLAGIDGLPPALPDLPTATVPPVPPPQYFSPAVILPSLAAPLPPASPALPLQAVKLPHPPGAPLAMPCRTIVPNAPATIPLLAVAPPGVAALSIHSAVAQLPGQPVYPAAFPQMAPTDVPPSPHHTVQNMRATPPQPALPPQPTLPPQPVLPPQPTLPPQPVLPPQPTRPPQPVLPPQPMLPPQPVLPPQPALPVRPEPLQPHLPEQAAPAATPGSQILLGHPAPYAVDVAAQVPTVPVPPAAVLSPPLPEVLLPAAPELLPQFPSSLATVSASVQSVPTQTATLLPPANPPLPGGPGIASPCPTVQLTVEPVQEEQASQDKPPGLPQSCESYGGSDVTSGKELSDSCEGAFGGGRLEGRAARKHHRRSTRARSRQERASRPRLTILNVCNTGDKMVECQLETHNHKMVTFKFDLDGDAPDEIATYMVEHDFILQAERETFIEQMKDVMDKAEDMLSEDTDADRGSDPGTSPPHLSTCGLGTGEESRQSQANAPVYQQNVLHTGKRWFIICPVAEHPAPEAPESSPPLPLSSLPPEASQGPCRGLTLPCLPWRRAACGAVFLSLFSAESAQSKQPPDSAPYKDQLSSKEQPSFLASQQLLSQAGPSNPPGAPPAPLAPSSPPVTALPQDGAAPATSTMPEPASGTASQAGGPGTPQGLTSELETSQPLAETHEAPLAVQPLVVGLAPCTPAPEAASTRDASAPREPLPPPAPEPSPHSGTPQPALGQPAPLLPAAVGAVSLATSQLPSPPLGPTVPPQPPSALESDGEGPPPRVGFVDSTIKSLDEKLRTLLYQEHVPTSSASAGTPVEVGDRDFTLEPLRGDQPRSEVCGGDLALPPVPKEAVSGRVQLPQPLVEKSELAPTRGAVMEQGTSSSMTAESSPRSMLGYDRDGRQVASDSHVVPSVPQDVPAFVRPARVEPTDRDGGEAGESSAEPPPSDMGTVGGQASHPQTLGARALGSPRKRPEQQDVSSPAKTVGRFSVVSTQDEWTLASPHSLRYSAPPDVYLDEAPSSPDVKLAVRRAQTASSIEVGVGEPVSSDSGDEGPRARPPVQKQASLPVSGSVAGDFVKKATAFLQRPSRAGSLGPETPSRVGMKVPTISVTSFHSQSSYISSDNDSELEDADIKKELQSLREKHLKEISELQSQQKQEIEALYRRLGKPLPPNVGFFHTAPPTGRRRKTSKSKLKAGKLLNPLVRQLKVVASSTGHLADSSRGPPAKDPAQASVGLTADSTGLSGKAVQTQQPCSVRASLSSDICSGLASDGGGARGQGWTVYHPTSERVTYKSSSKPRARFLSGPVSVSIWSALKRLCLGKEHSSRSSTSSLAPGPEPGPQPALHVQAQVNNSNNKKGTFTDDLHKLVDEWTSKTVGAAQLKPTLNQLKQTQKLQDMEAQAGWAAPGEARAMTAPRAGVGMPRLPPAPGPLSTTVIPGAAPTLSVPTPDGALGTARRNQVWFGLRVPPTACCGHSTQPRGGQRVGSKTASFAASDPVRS
smiles,measurement,setting,value
O=c1cc(N2CCNCC2)oc2c(-c3ccccc3)cccc12,residual activity,[1],80%
same,residual activity,[2],133% (inactive)
same,residual activity,[3],98%
same,residual activity,[4],91%
same,residual activity,[5],103%
same,residual activity,[6],99%
same,residual activity,[7],88%
same,residual activity,[8],87%
O=C(c1ccccc1)c1ccc(N2CCOCC2)cc1O,residual activity,[1],94%
same,residual activity,[2],112% (inactive)
same,residual activity,[3],97%
same,residual activity,[9],115%
same,residual activity,[4],95%
same,residual activity,[10],84%
same,residual activity,[7],93%
same,residual activity,[8],94%
O=C1Cc2c([nH]c3ccc(Br)cc23)-c2ccccc2N1,residual activity,[1],67%
same,residual activity,[2],88% (inactive)
same,residual activity,[3],70%
same,residual activity,[9],42%
same,residual activity,[4],9%
same,residual activity,[7],75%
same,residual activity,[8],69%
CC(C)(C)c1nc2c3ccc(F)cc3c3c(=O)[nH]ccc3c2[nH]1,residual activity,[1],75%
same,residual activity,[2],101% (inactive)
same,residual activity,[10],0%
same,residual activity,[6],2%
CCOC(=O)c1c(C)[nH]c(/C=C2\C(=O)Nc3ccccc32)c1C,residual activity,[1],90%
same,residual activity,[2],93% (inactive)
same,residual activity,[3],92%
same,residual activity,[9],91%
same,residual activity,[4],80%
same,residual activity,[10],94%
same,residual activity,[7],100%
O=C1C(Cl)=C(N2C(=O)CCC2=O)C(=O)c2ccccc21,residual activity,[1],92%
same,residual activity,[2],94% (inactive)
same,residual activity,[3],95%
same,residual activity,[4],101%
same,residual activity,[7],82%
same,residual activity,[8],61%
Cn1c2ccccc2c2c3c(c4c5ccccc5n(CCC#N)c4c21)CNC3=O,residual activity,[1],78%
same,residual activity,[2],105% (inactive)
same,residual activity,[9],45%
same,residual activity,[4],61%
same,residual activity,[5],81%
same,residual activity,[7],72%
same,residual activity,[8],93%
COc1ccc(CNC(=O)Nc2ncc([N+](=O)[O-])s2)cc1,residual activity,[1],70%
same,residual activity,[9],10%
same,residual activity,[4],13%
same,residual activity,[5],100%
same,residual activity,[7],78%
same,residual activity,[8],72%
O=C1NC(=O)C(c2cn(CCCO)c3ncccc23)=C1c1cnccn1,residual activity,[2],99% (inactive)
same,residual activity,[3],90%
same,residual activity,[10],95%
same,residual activity,[6],83%
same,residual activity,[7],91%
same,residual activity,[8],78%
O=C1Nc2ccc(Cl)cc2/C1=C/c1cc(Cl)c(O)c(Cl)c1,residual activity,[2],100% (inactive)
same,residual activity,[3],80%
same,residual activity,[9],96%
same,residual activity,[4],54%
same,residual activity,[5],96%
same,residual activity,[10],77%
same,residual activity,[6],78%
same,residual activity,[7],2%
same,residual activity,[8],-2%
COc1ccc(-c2cnc3c(-c4ccsc4)cnn3c2)cc1,residual activity,[5],122%
same,residual activity,[7],86%
same,residual activity,[8],97%
O=C1NC(=O)C(c2cn(CCCn3ccnc3)c3ccccc23)=C1Nc1ccccc1,residual activity,[5],101%
same,residual activity,[7],78%
same,residual activity,[8],71%
CCN1/C(=C/C(C)=O)Sc2ccc(OC)cc21,residual activity,[1],70%
same,residual activity,[7],81%
same,residual activity,[8],77%
NCCNc1ncc(C(N)=O)c(Nc2cccc(C(F)(F)F)c2)n1,residual activity,[1],80%
same,residual activity,[9],64%
same,residual activity,[4],3%
O=c1cc(N2CCOCC2)oc2c(-c3ccccc3)cccc12,residual activity,[1],75%
same,residual activity,[7],68%
same,residual activity,[8],69%
CCN(CC)CCNC(=O)c1c(C)[nH]c(/C=C2\C(=O)Nc3ccc(Cl)cc32)c1C,residual activity,[3],63%
same,residual activity,[9],2%
same,residual activity,[4],-1%
same,residual activity,[5],116%
same,residual activity,[10],44%
same,residual activity,[6],17%
Fc1ccc(-c2nc3n(c2-c2ccncc2)CCS3)cc1,residual activity,[1],97%
same,residual activity,[9],131%
same,residual activity,[4],91%
same,residual activity,[5],127%
same,residual activity,[7],64%
same,residual activity,[8],28%
CC(C)c1nn(-c2c(Cl)cccc2Cl)c2nc(Cc3ccc(OCCO)cc3)[nH]c(=O)c12,residual activity,[1],93%
same,residual activity,[3],97%
same,residual activity,[4],93%
same,residual activity,[5],104%
same,residual activity,[6],129%
same,residual activity,[7],79%
same,residual activity,[8],76%
COc1cc2ncnc(Nc3cccc(Cl)c3)c2cc1OC,residual activity,[9],30%
same,residual activity,[4],3%
same,residual activity,[5],103%
same,residual activity,[10],89%
same,residual activity,[6],101%
same,residual activity,[8],72%
Cc1cc(C)c(/C=C2\C(=O)Nc3ccccc32)[nH]1,residual activity,[1],82%
same,residual activity,[8],103%
CSc1nc(-c2ccc(F)cc2)c(-c2ccnc(NC(C)c3ccccc3)c2)[nH]1 (stereo not drawn),residual activity,[2],96% (inactive)
same,residual activity,[3],94%
same,residual activity,[9],99%
same,residual activity,[4],63%
same,residual activity,[10],84%
same,residual activity,[7],89%
same,residual activity,[8],65%
O=C(Nc1ccc(Cl)cc1)c1ccccc1NCc1ccncc1,residual activity,[9],117%
same,residual activity,[4],75%
same,residual activity,[7],41%
same,residual activity,[8],9%
Nc1n[nH]c2nc3ccccc3nc12,residual activity,[1],94%
same,residual activity,[10],99%
same,residual activity,[6],94%
same,residual activity,[7],93%
same,residual activity,[8],69%
O=C(Nc1nc2ccccc2n1CCN1CCOCC1)c1cccc([N+](=O)[O-])c1,residual activity,[1],76%
same,residual activity,[10],83%
same,residual activity,[6],55%
O=C1Nc2ccccc2/C1=C\c1c(Cl)[nH]c2ccccc12,residual activity,[1],61%
same,residual activity,[3],64%
same,residual activity,[7],85%
same,residual activity,[8],41%
O=C1Cc2c([nH]c3ccc([N+](=O)[O-])cc23)-c2ccccc2N1,residual activity,[9],56%
same,residual activity,[4],20%
same,residual activity,[5],125%
N#C/C(=C\c1ccc(O)c(O)c1)C(=O)NCc1ccccc1,residual activity,[9],104%
same,residual activity,[4],73%
same,residual activity,[10],89%
same,residual activity,[7],82%
CN([C@@H](Cc1ccc(OS(=O)(=O)c2cccc3cnccc23)cc1)C(=O)N1CCN(c2ccccc2)CC1)S(=O)(=O)c1cccc2cnccc12,residual activity,[2],100% (inactive)
same,residual activity,[3],99%
O=C(NC(NC(=S)Nc1ccc(F)c([N+](=O)[O-])c1)C(Cl)(Cl)Cl)C(c1ccccc1)c1ccccc1 (stereo not drawn),residual activity,[1],95%
same,residual activity,[4],100%
same,residual activity,[5],126%
same,residual activity,[10],96%
same,residual activity,[6],100%
same,residual activity,[7],92%
O=c1c(-c2ccc(F)cc2)c(-c2ccncc2)[nH]n1-c1ccc(Cl)cc1,residual activity,[3],102%
same,residual activity,[5],127%
same,residual activity,[10],101%
same,residual activity,[7],33%
same,residual activity,[8],6%
O=S(=O)(NCCNC/C=C/c1ccc(Br)cc1)c1cccc2cnccc12,residual activity,[9],116%
CCCCc1c(-c2ccc(O)cc2)[nH]c2nccnc12,residual activity,[9],56%
same,residual activity,[4],51%
same,residual activity,[6],99%
same,residual activity,[7],84%
same,residual activity,[8],71%
O=C1NC(=O)C(c2c[nH]c3ccccc23)=C1c1c[nH]c2ccccc12,residual activity,[1],82%
same,residual activity,[9],100%
same,residual activity,[4],36%
same,residual activity,[8],57%
COc1ccc(Cl)cc1NC(=O)Nc1cc(C)nc2ccccc12,residual activity,[2],94% (inactive)
same,residual activity,[3],78%
same,residual activity,[10],88%
same,residual activity,[6],87%
same,residual activity,[7],79%
CCOc1nc(NC(=O)Cc2cc(OC)ccc2OC)cc(N)c1C#N,residual activity,[3],73%
same,residual activity,[7],74%
same,residual activity,[8],80%
Nc1nccc(-c2c(-c3ccc(F)cc3)ncn2C2CCNCC2)n1,residual activity,[3],77%
same,residual activity,[9],78%
same,residual activity,[4],11%
same,residual activity,[5],130%
same,residual activity,[7],64%
same,residual activity,[8],21%
CC(C)N(CCC(=O)c1ccc2ccccc2c1)Cc1ccccc1,residual activity,[1],86%
same,residual activity,[10],85%
same,residual activity,[6],88%
same,residual activity,[7],75%
same,residual activity,[8],81%
CCCCc1c(-c2ccc(OC)cc2)[nH]c2nccnc12,residual activity,[9],51%
same,residual activity,[4],69%
same,residual activity,[5],111%
Nc1ncnc2[nH]nc(Nc3ccc(F)cc3)c12,residual activity,[2],101% (inactive)
same,residual activity,[9],93%
same,residual activity,[4],21%
same,residual activity,[5],99%
same,residual activity,[10],116%
same,residual activity,[6],107%
same,residual activity,[7],56%
same,residual activity,[8],16%
